Measurements from PubChem BioAssay (NCI).
About 83,000 compounds went through this panel and 20% of them were active in at least one assay; those are over-represented in the sample as a whole.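 Step 1: grow cells in 96-well plates. Step 2: add test compound at a single concentration. Step 3: incubate 48 h. Step 4: record percent growth.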 Activity calls are given as the source filed them.

system: SK-MEL-2 melanoma; experiment: NCI-60 one-dose screen, 48 h (100 = growth as untreated, 0 = no growth, -100 = all killed); details: 10 µM unless noted
Description: Growth inhibition of the SK-MEL-2 human tumor cell line is measured as a screen for anti-cancer activity. Cells are grown in 96 well plates and exposed to the test compound for 48 hours. Compounds are tested at a single concentration, which is 10^-5 M for most compounds. The reported endpoint is percent growth (GI% or GIPRCNT), where numbers from 0 - 100% represent growth inhibition, and numbers from -100% - 0 represent cell death. For example, a value of 40 represents 60% growth inhibition. A value of 0 means no net growth occurred over the course of the experiment. A value of -40 indicates 40% of cells at the beginning of the experiment died by the end of the experiment. A value of -100 means all cells are dead at the end of the experiment.
NCI-60 Human Tumor Cell Lines Screen was performed using the standard one-dose NCI protocol, which is described in more detail at https://dtp.cancer.gov/discovery_development/nci-60/default.htm.
Compounds with GIPRCNT values below 10 were considered active. Activity score was based on GIPRCNT using the following formula: […]
Score is 0 for GIPRCNT values of 100 or above, 50 for GIPRCNT values of 0, and 100 for GIPRCNT values of -100.

Compound | growth
N#C/C(=C\c1c(-c2ccccc2)[nH]c2ccccc12)C(=O)c1ccccc1 | 47.8% (inactive)
O=C(NN1C(=O)CSC1c1ccc(Cl)cc1)c1[nH]c2ccc(F)cc2c1-c1ccccc1 (stereo not given) | 49.3% (inactive)
COc1ccc(Nc2cc(C)nc(NCc3ccccc3)n2)cc1 | 31.1% (inactive)
COc1ccccc1N1C(=N)S/C(=C\c2ccc(OCc3ccccc3F)cc2)C1=O | 82.7% (inactive)
COc1ccc(/C=C/C(=O)c2c(C)nc3ccccc3c2/C=C/c2ccccc2)c(OC)c1 | 95.9% (inactive)
O=c1oc2ccc(I)cc2c(=O)n1-c1ccc(I)cc1F | -29.7% (active)
Nc1nc(N)c2c(n1)NC1(C=C(O)c3ccccc31)C1=C(N2)c2ccccc2C1=O (stereo not given) | 112% (inactive)
CN(C)CCCNCc1ccc(-c2ccc(F)c(Cl)c2)o1 | -14.8% (active)
O=c1oc2ccc(Br)cc2c(=O)n1-c1ccc(Cl)cc1F | -19.6% (active)
Cc1ccc(C)c(-c2csc(Nc3ccc(C)c(C)c3)n2)c1 | 31.6% (inactive)
O=c1c(-c2nc3ccccc3[nH]2)cc2ccccc2n1Cc1cn(Cc2ccc(F)cc2)nn1 | 36% (inactive)
O=C(CSc1nc2ccccc2c(=O)n1-c1ccccc1)Nc1ccc(C(=O)/C=C/c2ccc(Cl)cc2)cc1 | 99.9% (inactive)
COc1cc2c(cc1OC)C(=O)C(CC1CCN(C(=O)Nc3ccc(C)cc3)CC1)C2 (stereo not given) | 97.9% (inactive)
COc1cc(/C=C2\CCC/C(=C\c3cc(CN4CCCCC4)c(O)c(OC)c3)C2=O)cc(CN2CCCCC2)c1O | 101% (inactive)
CCOC(=O)c1cc2c(n1Cc1cc(OC)c(OC)c(OC)c1)-c1oncc1CCC2 | 54% (inactive)
O=C(Nc1ncc(Cc2cccc(C(F)(F)F)c2)s1)C1COc2ccccc2O1 (stereo not given) | 88% (inactive)
CCCCCCc1cc2cc(-c3nc4ccccc4[nH]3)c(=Nc3ccccc3C)oc2cc1O | 47.2% (inactive)
Clc1ccc(Oc2ccc(Nc3ncnc4onc(-c5ccccc5)c34)cc2)c(Cl)c1 | 104% (inactive)
O=C1C(Cl)=C(NCc2ccco2)C(=O)c2ccccc21 | 93.4% (inactive)
COc1cccc(C2=NN3C(C2)c2ccccc2OC3c2ccc(/C=C3\SC(=O)NC3=O)cc2)c1 (stereo not given) | 97.8% (inactive)

Compound | growth
O=C1c2ccc3c4c(ccc(c24)C(=O)N1CCCCO)C(=O)N(CCCCO)C3=O | 58.1% (inactive)
O=C(COc1cc(O)c2c(=O)cc(-c3ccccc3)oc2c1)Nc1ccccc1 | 96.6% (inactive)
COc1ccc2[nH]c(O)c(N=NC(=O)c3oc4ccccc4c3C)c2c1 | 70.9% (inactive)
COc1ccc(-c2nnc(COc3ccc(C(=O)/C=C/c4ccco4)cc3)o2)cc1 | 132% (inactive)
COc1ccc(N)c(-c2cc3c(c4c2[nH]c2ccc(OC)cc24)CCCC3)c1 | 95.4% (inactive)
CCN(CCO)CCNc1ccc(C)c2sc3cc(Cl)ccc3c(=O)c12 | 94.4% (inactive)
COc1cc(-c2c3c(c(Br)n2Cc2ccccc2)-c2nc(N)sc2CC3)cc(OC)c1OC | 101% (inactive)
CC(=O)SC1CC(=O)C=C2CCC3C4CCC(=O)OC4(C)CCC3C21C (stereo not given) | 106% (inactive)
Cc1nc2ccccc2c(/C=C/c2ccc(F)cc2)c1C(N)=O | 105% (inactive)
O=C(Nc1ccc(N2CCNCC2)cc1)c1[nH]ncc1Nc1ncnc2sc3c(c12)CCC3 | 4.15% (active)
COc1ccc2sc(N(Cc3cccnc3)C(=O)c3ccc(C#N)cc3)nc2c1 | 109% (inactive)
O=S1(=O)N(Cc2ccccc2)[C@@H](Cc2ccccc2)C2O[C@H]2[C@H](Cc2ccccc2)N1Cc1ccccc1 (stereo not given in full) | 84.1% (inactive)
CCCCN1CCN(c2ccc3nc(-c4ccc5nc(-c6ccc(C(F)(F)F)cc6)[nH]c5c4)[nH]c3c2)CC1 | -47.5% (active)
CCC1=C[C@]2(C3CC(=O)N(c4ccccc4)C3=O)CC(C(C)(C)C)C[C@@H]2[C@@H]2C(=O)N(c3ccccc3)C(=O)[C@H]12 (stereo not given in full) | 82.8% (inactive)
CC(=O)c1ccc(Cc2ccc(C(C)=O)s2)s1 | 98.9% (inactive)
COc1cc(C2C3=C(COC3=O)N(CCO)c3cc4c(cc32)CCC4)cc(OC)c1O (stereo not given) | 89% (inactive)
Cc1cc(OC(=O)c2ccc([N+](=O)[O-])cc2)nc2[nH]c(=O)sc12 | 104% (inactive)
O=C1/C(=C\c2ccc[nH]2)c2ccccc2N1c1ccccc1 | 106% (inactive)
NCCOc1ncccc1/C=C1\c2ccccc2-c2ccc(F)cc21 | 112% (inactive)
COc1cc([C@@H]2NC(=O)NC(C)=C2C(=O)Nc2nc(-c3ccc(Cl)cc3)cs2)ccc1O | 105% (inactive)
